Among all 96,000 compounds or so, about 20,000 (21%) were called active. A selection follows. A number with no mark means an inactive call.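 The calls were made as follows: active = CYP2C19 inhibition above a set limit at 5 µM in the primary screen (cut at about 50% in these data); inactive = the rest.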
Biological target: Cytochrome P450 2C19 (Homo sapiens) (UniProt P33261)
Test: blockers of cytochrome P450 2C19 activity – biochemical, luminescence, ADME assay, primary screen (AID 778);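 also: plate controls were negative control wells for no effect and 2.5 mM tranylcypromine positive control for full effect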
Settings: CYP2C19 Supersomes, luciferin-H EGE luminescence, 30 min; at 5 µM; stronger effect = higher value

Cytochrome P450 2C19 (Homo sapiens), sequence (P33261 whole entry, looked up): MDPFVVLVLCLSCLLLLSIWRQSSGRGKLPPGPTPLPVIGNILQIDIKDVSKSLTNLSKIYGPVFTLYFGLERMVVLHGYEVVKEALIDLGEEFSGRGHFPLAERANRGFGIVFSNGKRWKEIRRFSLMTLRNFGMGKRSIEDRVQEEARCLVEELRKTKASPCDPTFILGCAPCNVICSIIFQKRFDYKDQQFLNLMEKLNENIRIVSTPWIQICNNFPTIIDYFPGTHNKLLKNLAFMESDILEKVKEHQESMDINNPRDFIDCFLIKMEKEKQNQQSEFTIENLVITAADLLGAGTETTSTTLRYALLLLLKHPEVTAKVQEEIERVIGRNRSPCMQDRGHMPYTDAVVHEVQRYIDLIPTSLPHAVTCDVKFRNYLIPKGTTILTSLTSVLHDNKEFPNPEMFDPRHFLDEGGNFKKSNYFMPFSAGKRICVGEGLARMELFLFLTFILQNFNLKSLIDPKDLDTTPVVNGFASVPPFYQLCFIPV

Row | SMILES | inhibition
1 | CCOC(=O)c1ccc(COC(=O)c2cc(=O)[nH]c3ccccc23)o1 | 69.5% (active)
2 | O=C(COC(=O)CCC(=O)c1cccs1)NCc1ccco1 | 5.2%
3 | O=C(Nc1ccccc1C(=O)N1CCOCC1)C1CCC(=O)N1C1CCCC1 (configuration not stated) | -12.6%
4 | Cc1ccc(-n2nc3c(c2NC(=O)c2ccc4c(c2)OCO4)CSC3)c(C)c1 | 3.6%
5 | COc1cccc(NC(=O)CN(C)S(=O)(=O)c2ccc(C)cc2)c1 | 78.9% (active)
6 | CC(C)OC(=O)c1sc2nc3c(cc2c1N)C(=O)CCC3 | 7.1%
7 | O=C(Nc1ccc2c(c1)OCCO2)c1ccncc1 | 76.5% (active)
8 | Cc1cccc(N2CCN(S(=O)(=O)c3ccc4[nH]c(=O)c(=O)[nH]c4c3)CC2C)c1 (configuration not stated) | 19.7%
9 | O=C(CCCn1c(=O)oc2ccccc21)Nc1cccnc1 | 24.5%
10 | Cc1ccc2nc(SCc3nnc(-c4ccccc4[N+](=O)[O-])o3)c(C#N)cc2c1 | 17.1%
11 | C#CCSc1nnc(-c2sc3ccccc3c2Cl)o1 | 25.2%
12 | CCOC(=O)C1C(=O)NC(N2CCN(c3ccccc3)CC2)=NC1c1ccco1 (configuration not stated) | 6.9%
13 | Cn1c(CC(=O)Nc2ccccc2)nnc1SCC(=O)c1ccccc1 | 33.2%
14 | CS(=O)(=O)Nc1cccc(C2=NN(S(=O)(=O)c3ccccc3)C(c3cccs3)C2)c1 (configuration not stated) | 72.2% (active)
15 | Cc1nc(SC(C)C)[nH]c(=O)c1Cc1ccccc1 | 38.8%
16 | CC(=O)c1sc2nc(SCC(=O)N3CCCCC3)[nH]c(=O)c2c1C | 15.5%
17 | COc1ccccc1N1CCN(C(=O)CSc2nnc(-c3ccoc3C)o2)CC1 | 17.4%
18 | CC1(C)Cc2c(C#N)c(SCc3nc4ccccc4[nH]3)nc(N3CCOCC3)c2CO1 | 80.5% (active)
19 | Cc1cccc(CCNS(=O)(=O)c2ccc(S(=O)(=O)NC3CCCC3)cc2)c1 | 67.1% (active)
20 | O=C(Nc1cccc2ccccc12)N1CCN(Cc2ccc3c(c2)OCO3)CC1 | 35.2%
21 | CC(=O)NS(=O)(=O)c1ccccc1 | 4.6%
22 | O=C(Nc1ccc2ccccc2c1)Nc1ccc2snnc2c1 | 5.2%
23 | CCOc1cccc(-c2nnc3sc(COc4ccc(OC)cc4)nn23)c1 | 19.8%
24 | CCn1c(SCC(=O)NCC2CCCO2)nc2cc(S(=O)(=O)N3CCCCC3)ccc21 (configuration not stated) | 11%
25 | O=S(=O)(Nc1ccccc1N1CCOCC1)c1ccc(Cl)s1 | 50.4% (active)
26 | O=C(Nc1ccc2nc3n(c(=O)c2c1)CCCCC3)c1ccccc1Cl | 13.1%

Row | SMILES | inhibition
27 | CCc1ccccc1N(CC(=O)N1CCN(c2ccccc2F)CC1)S(C)(=O)=O | -6.6%
28 | CCC(=O)NNc1cc(=O)c2c(=O)n(C)c(=O)n(C)c2[nH]1 | 11.1%
29 | O=C(NCC1CCC(C(=O)O)CC1)OCc1ccccc1 (configuration not stated) | 2.9%
30 | O=S(=O)(c1cccc(-c2nnc(SC(F)F)n2-c2ccccc2)c1)N1CCCCC1 | 41.6%
31 | O=c1cc(CO)oc(CN2CCC(Cc3ccccc3)CC2)c1O | 15.2%
32 | CCN1CCN(C(=O)c2ccccc2N(C)S(=O)(=O)c2ccc(C)cc2)CC1 | -7.6%
33 | Cc1cc(C(=O)NCCCc2ccccc2)no1 | 10.8%
34 | O=C(Nc1cc(=O)[nH]c2ncnn12)c1ccccc1Cl | 2.2%
35 | COC(=O)c1cc(OC)c(OC)cc1NC(=O)C1CCCO1 (configuration not stated) | 23.5%
36 | O=C(O)c1ccc(-n2cccc2)cc1O | 5.6%
37 | Cc1[nH]n(-c2ccccc2)c(=O)c1CCOC(=O)c1ccc(C(F)(F)F)cc1 | 31.8%
38 | CCOC(=O)N1CCC(O)(c2cc(C)c(C)cc2C)CC1 | 43.5%
39 | Cc1csc(OCC(=O)Nc2ccc(C)c(C)c2)n1 | 15.8%
40 | Cc1cc(C)c2nc(SCCC#N)nc(C)c2c1 | 53.5% (active)
41 | CCOc1ccccc1N(CC(=O)Nc1ccccc1C(=O)OC)S(C)(=O)=O | 14.5%
42 | O=C(CSc1nc2ccccc2o1)N1c2ccccc2Sc2ccc(Cl)cc21 | 36.4%
43 | CN(C)S(=O)(=O)c1ccc(Oc2ccc(S(=O)(=O)N(C)C)cc2)cc1 | 19.7%
44 | O=C(O)/C=C/C(=O)Nc1ccc(F)cc1F | 5.3%
45 | Cc1ccc(NC(=S)NCCN2CCOCC2)cc1 | 23%
46 | CCCn1c(SCC(N)=O)nnc1C(C)C | -9.9%
47 | CCOC(=O)Nc1ccc(NC(=O)OCC)cc1 | -15.6%
48 | CCCC1C(c2ccccc2)C(C#N)(C#N)C2(C#N)CC1(N)NC2=O (configuration not stated) | 5%
49 | Clc1ccc(Nc2nc(-c3cccs3)cs2)nc1 | 0.8%
50 | COc1cc(/C=C2\SC(=S)N(Nc3ncc(C(F)(F)F)cc3Cl)C2=O)cc(OC)c1OC | 31.7%
51 | C=CCNC(=O)c1csc(-c2ccccc2)n1 | 67.4% (active)
52 | COc1cc(C(=O)Nc2oc(-c3ccccc3)c(-c3ccccc3)c2C#N)cc(OC)c1OC | 27.1%

Row | SMILES | inhibition
53 | CCOC(=O)C1=C(CN2CCc3ccccc32)NC(=O)NC1c1cccc([N+](=O)[O-])c1 (configuration not stated) | 63.5% (active)
54 | CC(C)NC(=O)CSc1ccccc1C(=O)NCc1ccc2c(c1)OCO2 | 33.8%
55 | CSC1=N/C(=C\C=C\c2cccs2)C(=O)S1 | -11%
56 | CCOC(=O)c1nnn(-c2nonc2OC)c1-c1ccccc1 | 60.7% (active)
57 | Cc1occc1C(=O)Nc1nnc(C2CCCCC2)s1 | -3.5%
58 | COC(=O)Nc1ccc(S(=O)(=O)N2CCN(CCN3C(=O)C4C5C=CC(C5)C4C3=O)CC2)cc1 (configuration not stated) | 5.6%
59 | C=CCNC(=O)CSc1nc2sc(C)c(C)c2c(=O)[nH]1 | 14.3%
60 | COc1cccc(N=c2oc3c(C)ncc(CO)c3cc2C(N)=O)c1 | 21.1%
61 | Cc1cccc(N2C(=O)c3cccnc3C2=O)c1 | 10.5%
62 | COC(=O)c1ccc(S(=O)(=O)N2CCC(c3nc4ccccc4o3)CC2)cc1 | 8.7%
63 | Cc1noc(/C=C/c2ccco2)c1S(=O)(=O)N1CCC(C(=O)N2CCc3ccccc32)CC1 | 24.1%
64 | Cc1nn(-c2ccccc2)c(CC(C)(C)C(=O)O)c1C(=O)O | 7.2%
65 | CCC(C)c1ccc(O)c(/C=N/O)c1 (configuration not stated) | -21.8%
66 | CCN(CC)C(=O)CN(c1cccc(OC)c1)S(=O)(=O)c1ccc(C)cc1 | 64.9% (active)
67 | CCN1C(=O)c2cccc3c(N)ccc1c23 | 23.7%
68 | CCCCNC(=O)c1onc(CSc2cccc(OC)c2)c1C(=O)O | 12.9%
69 | COc1ccc2c(Cl)c(-c3nnco3)sc2c1 | 19%
70 | CC1=C(C(N)=O)C(c2sccc2C)n2nnnc2N1 (configuration not stated) | 7.6%
71 | COc1ccccc1NC(=O)C1=C(C)Nc2ncnn2C1c1ccc(C)o1 (configuration not stated) | 8.6%
72 | CCOC(=O)N1CCN(C(=O)c2ccc3c(c2)N(Cc2ccc(C)cc2)CCS3)CC1 | 30%
73 | O=c1c2ccccc2nc2n1C(CSCc1ccccc1)CS2 (configuration not stated) | 63.8% (active)
74 | COc1ccc(OC)c(-n2cc3c(=O)n(C)c(=O)n(C)c3c2)c1 | 38.6%
75 | CCOC(=O)CSc1nnc(-c2cccc(Br)c2)o1 | 28.9%
76 | COCCn1c(C)cc(C(=O)CSc2ncnc3sc4c(c23)CCC4)c1C | 57.5% (active)
77 | CC(C)(C)n1nc2c(c1NC(=O)c1ccc(S(=O)(=O)N3CCCC3)cc1)CS(=O)C2 (configuration not stated) | 10.7%
78 | CCOC(=O)c1c(NC(=O)CCCN2CCOCC2)sc2c1CC(C)(C)OC2 | 9.3%

Row | SMILES | inhibition
79 | Cc1ccc(-n2nc3cc(Cl)c(NC(=O)c4ccco4)cc3n2)cc1 | 10.3%
80 | CCOc1ccccc1C1CC(c2ccc(Cl)cc2)Nc2nc(N)nn21 (configuration not stated) | 90.2% (active)
81 | CCCOc1ccc2c3c(c(=O)oc2c1OCCC)CCC3 | 49.9%
82 | Cc1ccsc1CNn1cnnc1SCc1ccccc1F | 83.4% (active)
83 | Cc1csc(NC(=O)C2CCCN2C(=O)OCC(C)C)n1 (configuration not stated) | 29.2%
84 | COc1ccc([N+](=O)[O-])cc1C1NN=C(c2cccc3ccccc23)S1 (configuration not stated) | 32.4%
85 | CCc1ccccc1NC(=O)CSc1nnc([C@@H](NC(=O)OC(C)(C)C)C(C)CC)o1 (some centres not stated) | 59.4% (active)
86 | CCOC(=O)CN(Cc1ccc(OC)c(OC)c1)S(=O)(=O)c1ccc(OC)cc1 | 81.1% (active)
87 | O=C(CC1N=C2c3ccccc3N=C(SCc3ccccc3Cl)N2C1=O)NCc1ccco1 (configuration not stated) | 37.8%
88 | CCOc1ccc(NC(=O)N(CCC(C)C)C(C)c2ccco2)cc1 (configuration not stated) | 24.3%
89 | O=C(CCl)NNc1cccc(Cl)n1 | 6.7%
90 | O=C(NCc1ccccn1)c1cc2ccccc2oc1=O | 1.3%
91 | Cc1cc(/C=N/n2cnnc2)c(C)n1-c1cccc(C(=O)O)c1 | 24.9%
92 | CCc1ccc(N(CC)c2ncnc3nc[nH]c23)cc1 | 14.9%
93 | Cc1ccc(/C=N/NC(=O)c2sccc2OCc2ccc(F)cc2)cc1 | -8.9%
94 | CCOC(=O)c1cc2cc(C)ccc2[nH]1 | 50.6% (active)
95 | COc1ccc2c(c1)CCc1c(C(=O)N3CCCC3)noc1-2 | 4.9%
96 | OC(c1ccccc1)c1nccn1Cc1ccccc1 (configuration not stated) | 81.9% (active)
97 | O=C(NC1CCC(O)CC1)c1ccc(S(=O)(=O)NCc2ccco2)cc1 (configuration not stated) | -9%
98 | COCC(C)NC(=O)c1ccc(-n2nc(C(F)(F)F)cc2-c2cccs2)cc1 (configuration not stated) | 12.4%
99 | COc1nc(-c2ccc(Cl)cc2)ccc1-c1noc(-c2cccs2)n1 | 7%
100 | C=C(C)Cn1c(C)cc(C)c(S(=O)(=O)c2ccccc2C)c1=O | 19.6%
101 | CCOC(=O)C1CCCN(C(=O)C2CCN(c3nnc(-n4cccc4)s3)CC2)C1 (configuration not stated) | 5.1%
102 | CC12CN(Cc3ccccc3)CC(C)(CN(Cc3ccccc3)C1)C2=NO | 15.1%

Source: PubChem BioAssay AID778 (Sanford-Burnham Center for Chemical Genomics, 2007)
